Assay [1] deals with Nuclear receptor coactivator 3 (Homo sapiens) (UniProt Q9Y6Q9). The experiment in a line: NCOA3 GAL4-fusion reporter inhibition – cell-based, luminescence, quadruplicate, confirmation (AID 588792;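 active = mean inhibition over 43.08%, the solvent-only control mean plus 3 SD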;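 also: 0% = DMSO treated cells and 100% = gossypol at 36 µM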). Conditions: HEK293 GAL4-SRC3 luciferase reporter, at 3.6 µM, hits give high values.
Assay [2] relates to transactivating tegument protein VP16 (Human herpesvirus 1), Gal4-VP16 luciferase reporter. The experiment in a line: repression of VP16-driven luciferase reporter – cell-based, luminescence, high throughput, counter-screen for SRC3 inhibitor project (AID 588794; in the data active = inhibition above about 30%). The following applies: mammalian cells, at 3.6 µM, hits give high values. On the technique in general: Reporter assays use an easily measured gene product as a stand-in for the process of interest.

In assay [3] the target is Nuclear receptor coactivator 1 (Homo sapiens) (UniProt Q15788). The experiment in a line: NCOA1 GAL4-fusion reporter inhibition – cell-based, luminescence, quadruplicate, confirmation (AID 588820;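 active = mean inhibition above 46.68%, the untreated control wells mean plus 3 SD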;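 also: 0% = DMSO wells and 100% = gossypol 36 µM treated wells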). Conditions: HEK293 GAL4-SRC1 luciferase reporter, at 3.6 µM, hits give high values.
Sequence of Nuclear receptor coactivator 1 (Homo sapiens) (Q15788 whole entry, looked up, the tested form may be a part): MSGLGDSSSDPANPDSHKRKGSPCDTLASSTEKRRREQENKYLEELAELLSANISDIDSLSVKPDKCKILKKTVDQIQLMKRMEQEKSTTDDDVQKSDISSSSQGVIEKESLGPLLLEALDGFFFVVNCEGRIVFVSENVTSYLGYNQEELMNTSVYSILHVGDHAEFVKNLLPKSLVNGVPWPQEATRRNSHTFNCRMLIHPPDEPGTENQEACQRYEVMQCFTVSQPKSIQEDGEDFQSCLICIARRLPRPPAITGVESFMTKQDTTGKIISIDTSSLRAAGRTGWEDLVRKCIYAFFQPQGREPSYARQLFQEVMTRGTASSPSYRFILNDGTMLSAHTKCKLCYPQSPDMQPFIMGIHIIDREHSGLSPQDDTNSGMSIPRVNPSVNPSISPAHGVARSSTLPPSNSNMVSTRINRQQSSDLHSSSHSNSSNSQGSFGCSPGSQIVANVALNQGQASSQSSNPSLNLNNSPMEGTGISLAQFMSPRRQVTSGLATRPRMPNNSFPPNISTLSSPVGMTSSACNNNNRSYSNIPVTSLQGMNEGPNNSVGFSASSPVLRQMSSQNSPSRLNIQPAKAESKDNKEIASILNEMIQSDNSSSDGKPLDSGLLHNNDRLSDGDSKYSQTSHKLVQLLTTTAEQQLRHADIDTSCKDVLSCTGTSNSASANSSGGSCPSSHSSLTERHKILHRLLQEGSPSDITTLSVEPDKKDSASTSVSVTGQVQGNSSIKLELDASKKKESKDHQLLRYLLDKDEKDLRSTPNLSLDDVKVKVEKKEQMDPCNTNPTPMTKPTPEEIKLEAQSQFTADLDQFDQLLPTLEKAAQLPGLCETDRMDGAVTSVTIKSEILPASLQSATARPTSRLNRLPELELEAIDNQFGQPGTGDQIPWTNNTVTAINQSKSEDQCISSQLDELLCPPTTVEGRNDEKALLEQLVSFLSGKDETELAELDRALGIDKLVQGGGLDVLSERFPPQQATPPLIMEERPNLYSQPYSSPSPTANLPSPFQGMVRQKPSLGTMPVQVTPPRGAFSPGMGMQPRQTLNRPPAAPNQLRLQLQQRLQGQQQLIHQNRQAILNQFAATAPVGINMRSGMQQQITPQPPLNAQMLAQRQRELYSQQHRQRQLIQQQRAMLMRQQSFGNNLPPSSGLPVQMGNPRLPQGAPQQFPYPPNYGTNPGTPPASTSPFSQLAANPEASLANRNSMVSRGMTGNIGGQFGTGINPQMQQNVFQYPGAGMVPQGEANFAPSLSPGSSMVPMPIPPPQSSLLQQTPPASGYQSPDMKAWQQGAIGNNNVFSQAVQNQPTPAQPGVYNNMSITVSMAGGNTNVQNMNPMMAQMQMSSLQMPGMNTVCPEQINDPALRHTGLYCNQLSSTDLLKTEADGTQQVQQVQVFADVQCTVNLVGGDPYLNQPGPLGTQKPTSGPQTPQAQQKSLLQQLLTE
Assay [4] in a line: repression of VP16-driven luciferase reporter – cell-based, luminescence, high throughput, counter-screen for SRC1 inhibitor project (AID 588824). The following applies: cell-based VP16 transactivation luciferase luminescence; at 3.6 µM; hits give high values.
The target of assay [5] is Nuclear receptor subfamily 5 group A member 2 (Homo sapiens) (UniProt O00482). The experiment in a line: NR5A2 activity suppression in reporter cells – cell-based, luminescence, confirmation (AID 651613; in the data active = inhibition above about 42%;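 also: HEK293T cells co-transfected with LRH-1 and StAR promoter luciferase reporter; 0% = vehicle wells and 100% = parental cells lacking receptor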). The following applies: cell-based LRH-1 luciferase reporter, inverse agonism; at 3.6 µM; hits give high values.
Assay [6] addresses Steroidogenic factor 1 (Homo sapiens) (UniProt Q13285). The experiment in a line: inverse agonism at SF1 nuclear receptor – cell-based, luminescence, high throughput, counter-screen for LRH-1 inverse agonist project (AID 651614; in the data active = inhibition above about 44%;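 also: cells cotransfected with StAR promoter reporter and SF1 expression vector; 0% = vehicle on cells with receptor and 100% = vehicle on cells lacking receptor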). The following applies: cell-based SF1 luciferase reporter, at 3.6 µM, hits give high values. (In general: The purpose of a counterscreen is to sort out artefacts and off-target activity.)

For assay [7], the system named is transactivating tegument protein VP16 (Human herpesvirus 1). The experiment in a line: compounds suppressing VP16-driven luciferase signal – cell-based, luminescence, single concentration, counter-screen for SRC2 inhibitor project (AID 652007; in the data active = inhibition above about 36%). The following applies: cell-based VP16 transactivation luciferase reporter, at 8.9 µM, hits give high values.
The target of assay [8] is Nuclear receptor coactivator 2 (Homo sapiens) (UniProt Q15596). The experiment in a line: inhibition of GAL4-SRC2 driven luciferase expression – cell-based, luminescence, HEK293, triplicate, confirmation (AID 652008;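 active = mean inhibition above 46.5%, the solvent-only control mean plus 3 SD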;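 also: 0% = DMSO-treated cells and 100% = Gossypol at 36 µM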). The following applies: HEK293 GAL4-SRC2 luciferase reporter, at 8.9 µM, hits give high values.
Sequence of Nuclear receptor coactivator 2 (Homo sapiens) (Q15596 whole entry, looked up, the tested form may be a part): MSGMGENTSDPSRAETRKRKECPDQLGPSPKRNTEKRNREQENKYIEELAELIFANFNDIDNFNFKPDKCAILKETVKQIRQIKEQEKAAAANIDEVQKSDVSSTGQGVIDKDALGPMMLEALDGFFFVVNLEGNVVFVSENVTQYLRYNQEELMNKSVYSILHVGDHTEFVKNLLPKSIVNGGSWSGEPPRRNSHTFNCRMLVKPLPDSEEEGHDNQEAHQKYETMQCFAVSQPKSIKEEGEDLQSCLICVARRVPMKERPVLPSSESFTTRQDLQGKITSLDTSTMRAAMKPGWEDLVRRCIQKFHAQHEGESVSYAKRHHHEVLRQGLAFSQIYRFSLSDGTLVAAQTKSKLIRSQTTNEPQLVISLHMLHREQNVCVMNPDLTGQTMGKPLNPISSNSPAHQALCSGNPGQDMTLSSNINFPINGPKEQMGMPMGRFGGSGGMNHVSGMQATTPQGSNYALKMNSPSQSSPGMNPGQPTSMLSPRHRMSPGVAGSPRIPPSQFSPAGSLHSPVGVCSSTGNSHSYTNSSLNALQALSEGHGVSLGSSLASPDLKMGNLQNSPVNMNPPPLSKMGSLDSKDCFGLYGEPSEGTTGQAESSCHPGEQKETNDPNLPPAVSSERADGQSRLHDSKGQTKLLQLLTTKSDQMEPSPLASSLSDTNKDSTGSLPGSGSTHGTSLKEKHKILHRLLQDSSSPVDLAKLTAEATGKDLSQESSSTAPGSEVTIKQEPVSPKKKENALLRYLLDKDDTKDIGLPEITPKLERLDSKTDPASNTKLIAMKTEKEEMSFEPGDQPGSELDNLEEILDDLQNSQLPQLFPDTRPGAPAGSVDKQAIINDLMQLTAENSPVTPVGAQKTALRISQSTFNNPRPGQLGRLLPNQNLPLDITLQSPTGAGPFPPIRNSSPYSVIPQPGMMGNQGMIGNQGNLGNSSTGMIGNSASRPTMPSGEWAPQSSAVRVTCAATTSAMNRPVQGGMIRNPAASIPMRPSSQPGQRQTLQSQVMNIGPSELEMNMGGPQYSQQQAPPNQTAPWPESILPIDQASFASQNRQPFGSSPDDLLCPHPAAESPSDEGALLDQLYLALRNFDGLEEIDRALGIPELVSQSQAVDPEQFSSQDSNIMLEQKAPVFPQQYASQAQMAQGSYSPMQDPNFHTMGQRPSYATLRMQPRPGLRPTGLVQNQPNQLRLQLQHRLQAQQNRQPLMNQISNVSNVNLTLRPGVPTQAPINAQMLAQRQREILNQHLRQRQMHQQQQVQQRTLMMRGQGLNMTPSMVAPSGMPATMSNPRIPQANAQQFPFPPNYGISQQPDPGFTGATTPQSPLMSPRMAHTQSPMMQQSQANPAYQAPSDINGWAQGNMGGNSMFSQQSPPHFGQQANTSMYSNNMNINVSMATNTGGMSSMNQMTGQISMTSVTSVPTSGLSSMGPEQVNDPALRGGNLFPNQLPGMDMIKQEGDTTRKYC
Assay [9] is described as follows: StAR promoter reporter inhibitors, counter-screen for LRH-1 inverse agonist project, cell-based, luminescence, high throughput (AID 651611; in the data active = inhibition above about 28%). The following applies: StAR promoter luciferase reporter counterscreen, at 3.6 µM, hits give high values.
A short description of assay [10]: compounds suppressing VP16-driven luciferase signal – cell-based, luminescence, high throughput, counter-screen for LRH-1 inverse agonist project (AID 651615; in the data active = inhibition above about 33%). Conditions: Gal4-VP16 luciferase reporter cells, at 3.6 µM, hits give high values.
A short description of assay [11]: reduced OD of V66 E. coli with T4 gene 2 phage – absorbance, RecBCD inhibitor project, confirmation (AID 651982;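 active = mean inhibition over triplicates exceeding the hit threshold derived in the original primary screen, cut at about 11% in these data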). The following applies: E. coli V66 + T4 2- phage, growth OD; at 11.9 µM; hits give high values.
A short description of assay [12]: bacterial growth inhibition – absorbance, high throughput, counter-screen for RecBCD inhibitor project (AID 651983; in the data active = inhibition above about 20%;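 also: E. coli strain V66 grown with compound alone and no phage infection; 0% = bacteria with DMSO vehicle only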). Conditions: E. coli viability, absorbance (OD) growth; at 11.9 µM; hits give high values.
The nature of assay [13]: reduced optical density, T4-challenged addAB+ bacteria – absorbance, E. coli V3065, T4 phage, counter-screen for RecBCD inhibitor project, confirmation (AID 651984;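 active = mean inhibition above the solvent-only control wells' mean plus 3 SD, cut at about 22% in these data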;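 also: higher means less bacterial growth from phage killing when AddAB is blocked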). The following applies: E. coli expressing H. pylori AddAB + T4 phage, OD growth; at 11.9 µM; hits give high values; gene 2 mutant T4, recBCD-deleted host.

A number with no mark means an inactive call. The list shows a part of the results. Active and inactive are the calls of the source. Rule as the data show it, unless noted: active = inhibition above about 25%; inactive = the rest.

Experimental findings from PubChem BioAssay are described below.

Sequence of Nuclear receptor coactivator 3 (Homo sapiens) (Q9Y6Q9 whole entry, looked up, the tested form may be a part): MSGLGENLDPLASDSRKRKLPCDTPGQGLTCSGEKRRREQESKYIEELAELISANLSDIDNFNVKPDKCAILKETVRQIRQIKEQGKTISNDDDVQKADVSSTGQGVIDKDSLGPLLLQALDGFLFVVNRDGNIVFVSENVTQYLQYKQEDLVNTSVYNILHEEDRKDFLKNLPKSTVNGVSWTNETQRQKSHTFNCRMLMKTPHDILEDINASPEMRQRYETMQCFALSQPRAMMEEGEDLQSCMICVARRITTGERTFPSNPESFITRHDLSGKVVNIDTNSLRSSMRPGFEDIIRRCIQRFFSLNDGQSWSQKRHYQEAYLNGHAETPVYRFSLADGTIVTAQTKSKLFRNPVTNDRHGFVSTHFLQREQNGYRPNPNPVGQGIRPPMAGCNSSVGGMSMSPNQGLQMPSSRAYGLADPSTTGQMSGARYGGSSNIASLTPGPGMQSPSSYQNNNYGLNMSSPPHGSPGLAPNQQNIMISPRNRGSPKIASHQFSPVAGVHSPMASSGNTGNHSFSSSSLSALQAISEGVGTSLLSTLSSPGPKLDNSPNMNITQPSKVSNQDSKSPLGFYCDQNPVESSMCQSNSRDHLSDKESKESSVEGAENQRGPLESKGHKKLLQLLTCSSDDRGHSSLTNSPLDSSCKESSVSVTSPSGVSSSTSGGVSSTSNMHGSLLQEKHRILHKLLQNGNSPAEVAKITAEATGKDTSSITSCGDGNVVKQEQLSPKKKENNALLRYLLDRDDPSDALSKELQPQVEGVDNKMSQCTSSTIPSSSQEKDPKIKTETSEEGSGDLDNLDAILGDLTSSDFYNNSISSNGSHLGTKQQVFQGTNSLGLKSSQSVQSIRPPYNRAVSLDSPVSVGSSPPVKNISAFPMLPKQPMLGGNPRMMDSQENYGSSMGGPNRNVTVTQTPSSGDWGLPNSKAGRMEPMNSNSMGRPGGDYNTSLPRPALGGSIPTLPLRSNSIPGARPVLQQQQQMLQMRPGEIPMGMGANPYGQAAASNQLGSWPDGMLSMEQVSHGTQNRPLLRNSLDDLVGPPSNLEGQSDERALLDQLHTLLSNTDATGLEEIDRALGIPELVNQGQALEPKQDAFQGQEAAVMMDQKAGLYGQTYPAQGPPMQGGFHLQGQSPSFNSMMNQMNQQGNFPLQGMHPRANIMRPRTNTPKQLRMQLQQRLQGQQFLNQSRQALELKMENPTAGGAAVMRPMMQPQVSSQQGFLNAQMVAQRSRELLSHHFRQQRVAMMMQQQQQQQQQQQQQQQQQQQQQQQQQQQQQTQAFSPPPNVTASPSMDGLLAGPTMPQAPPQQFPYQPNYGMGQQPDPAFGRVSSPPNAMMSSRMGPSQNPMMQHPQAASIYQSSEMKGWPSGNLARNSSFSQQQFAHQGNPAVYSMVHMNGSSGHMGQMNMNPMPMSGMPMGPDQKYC
Sequence of Steroidogenic factor 1 (Homo sapiens) (Q13285 whole entry, looked up): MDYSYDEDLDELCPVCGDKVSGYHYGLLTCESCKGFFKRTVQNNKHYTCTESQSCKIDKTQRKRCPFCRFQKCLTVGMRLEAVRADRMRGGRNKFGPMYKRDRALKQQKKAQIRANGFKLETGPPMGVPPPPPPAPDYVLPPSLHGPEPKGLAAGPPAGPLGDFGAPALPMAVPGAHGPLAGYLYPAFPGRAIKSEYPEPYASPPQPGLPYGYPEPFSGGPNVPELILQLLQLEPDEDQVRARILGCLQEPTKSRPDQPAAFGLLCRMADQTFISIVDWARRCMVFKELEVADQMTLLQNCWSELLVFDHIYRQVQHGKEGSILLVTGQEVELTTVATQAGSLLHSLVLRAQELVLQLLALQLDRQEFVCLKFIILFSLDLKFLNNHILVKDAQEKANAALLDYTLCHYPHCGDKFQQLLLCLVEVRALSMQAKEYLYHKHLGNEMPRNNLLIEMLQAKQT

For the compound `O[C@@H]1[C@@H](O)C=C2CCN3Cc4cc5c(cc4[C@H]1C23)OCO5` (stereo not given in full), the inhibition – broadly, the drop in the measured response relative to a control, in per cent – in assay [1] is 84.3% (active); in [2], 77.5% (active); in assay [3], 48.1% (active); in assay [4] it was 76.7% (active); in [5], 105% (active); in [6], 93.4% (active). The results for the inhibition in [7] and in assay [8] were 15.7% and -13.8%, respectively.
As to `Cc1cc(NC(c2ccc(Cl)cc2)c2ccc3cccnc3c2O)no1` (stereo not given), the inhibition was 54% (active) in [1]; 42% (active) in [2]; 28.2% in [3]; 58.8% (active) in assay [4]; -9.15% in assay [7]; 17.6% in assay [8].
Regarding `c1ccc2c(-c3ccc4nncn4c3)cncc2c1`, the inhibition was 79% (active) in assay [1]; 54.1% (active) in [2]; 65.9% (active) in [3]; 56.4% (active) in assay [4]; -5.43% in assay [7]; 46.3% in assay [8].
Regarding `O=C(N/N=C/c1cc([N+](=O)[O-])ccc1O)NC12CC3CC(CC(C3)C1)C2`, the inhibition in assay [1] is 19%; in [2], 15.1%; in assay [3] it was -3.01%; in [4] it was 10.3%; in assay [7], -0.05%; in [8] it was 42.3%.
`CCCS(=O)(=O)c1cnc(C2COc3ccccc3O2)nc1N` (stereo not given): the inhibition was 61.5% (active) in assay [1]; 44.9% (active) in assay [2]; 18.9% in assay [3]; 33.6% (active) in assay [4]; 43.2% (active) in [9]; 2.93% in assay [5]. In addition, the inhibition was 36.5% in [6], 23.1% in assay [10], 37.2% (active) in [7] and 75% (active) in assay [8].
`Cc1nc2c(-c3ccccc3)cnn2c(N)c1-c1ccccc1`: the inhibition in assay [1] is 43.4% (active); in [2], 37.4% (active); in assay [3], 13.1%; in [4], 5.33%; in [9], -35.4%; in [5] it was -128%. Moreover, the inhibition in assay [6] was -43.9%; in assay [10], -38.5%; in [7], 19.9%; in assay [8], 58.2% (active).
Turning to `CCc1ccc(/C=C2\SC(=S)N(CCCC(=O)NCCCN3CCOCC3)C2=O)cc1`, the inhibition in assay [1] is 42.4%; in assay [2] it was 21.1%; in assay [3], 35.1%; in [4], 8.83%; in assay [7] it was 82.6% (active); in assay [8], 93.6% (active).
Regarding `Cc1ccc(/C=N/NC(=O)C2=NNC(c3ccccc3)(c3ccccc3)C2)c(O)c1`, the inhibition is 71.4% (active) in assay [1]; 57.5% (active) in assay [2]; 45.4% in [3]; 51.8% (active) in assay [4]; 3.86% in [11]; 5.88% in [12]. Moreover, the inhibition in assay [13] is 5.05%.
Take `Cc1c(C(C)NC(=O)c2cc(COc3cccc4cnccc34)on2)cnn1C` (stereo not given): the inhibition in assay [1] is 32.4%; in assay [2], 40.4% (active); in assay [3], 38.3%; in assay [4], 33.8% (active); in assay [7], 7.45%; in assay [8] it was 46.9% (active).
Turning to `COc1ccc(/C=C2/SC(=S)N(CCC(=O)O)C2=O)cc1`, the inhibition was 34.8% in assay [1]; 4.06% in [2]; 23% in assay [3]; 0.23% in assay [4]; -21.3% in [7]; 85.1% (active) in [8].
Regarding `COC(=O)Cc1[nH]n(-c2nc3ccccc3s2)c(=O)c1C(C)=Nc1ccc(OC)cc1`, the inhibition in [1] was 85.2% (active); in assay [2], 78.4% (active); in assay [3], 71.8% (active); in assay [4], 73.8% (active); in [7] it was 91.5% (active); in [8], 93.9% (active).
As for `CC(C)c1ccc(/C=C2\SC(=S)N(CCC(=O)N3CCCCC3CCO)C2=O)cc1` (stereo not given), the inhibition is 23.5% in assay [1]; -27.8% in assay [2]; 10.1% in [3]; -48.1% in [4]; -75% in [7]; 76.4% (active) in [8].
`CN(C)c1ccc(/C=C/c2nc3ccccc3s2)cc1`: the inhibition in assay [1] is 30.4%; in [2] it was 28.4%; in [3], 18.7%; in [4], 12.9%; in assay [7] it was 77.1% (active); in [8] it was 84% (active).
Consider `O=C(N/N=C/c1cc(Br)ccc1O)C(c1ccncc1)N1CCOCC1` (stereo not given), for which the inhibition was 19.3% in assay [1]; 20.1% in assay [2]; 19.4% in [3]; 10.6% in assay [4]; 11.5% in assay [7]; 10.1% in assay [8].
For the compound `CCOC(=O)c1cccc(NS(=O)(=O)c2ccc(NC(C)=O)cc2)c1`, the inhibition in assay [1] is 43.5% (active); in [2] it was 35.8% (active); in assay [3], 40.5%; in [4] it was 26.5% (active); in assay [7], -6.82%; in assay [8] it was 40.8%.
For the compound `Cc1cccc(Nc2ncnc3ccc(Br)cc23)c1`, the inhibition in assay [1] was 38.9%; in assay [2], 32.6% (active); in assay [3], 32.8%; in assay [4], 25.8% (active); in assay [7] it was 0.23%; in assay [8], 29.7%.
As for `CC(C)(C)c1ccc(C(=O)NC(=S)Nc2nc3c(s2)CCCC3)cc1`, the inhibition in [1] was 20.4%; in assay [2] it was -9.66%; in assay [3], -33.4%; in assay [4], -47.4%; in [7], 0.2%; in [8] it was 34.8%.
As to `CC1=C(C(=O)OCc2ccc3c(c2)OCO3)C(c2cccc([N+](=O)[O-])c2)NC(=O)N1` (stereo not given), the inhibition in assay [1] is 64.6% (active); in assay [2], 42.2% (active); in assay [3], 65.7% (active); in assay [4] it was 37.3% (active); in assay [7], -0.72%; in assay [8], 51.9% (active).
Consider `Cc1ccc(-n2c(C)c([N+](=O)[O-])c3ccc(O)c(CN(C)C)c32)cc1`, for which the inhibition in assay [1] was 76.7% (active); in assay [2] it was 51.9% (active); in assay [3] it was 63.4% (active); in [4], 49.5% (active); in [7] it was 2.96%; in [8], 41.4%.
